For assay [1], the system named is Wnt5a (protein binding on small-molecule microarray). Put plainly: small molecules binding Wnt5a protein – biophysical, small-molecule microarray, 635/667 nm fluorescence, primary screen (AID 1142).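 Further: fluorescence read at 667 nm with signal to noise per printed feature.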 Conditions: 635 nm fluorescence, higher = more signal.
Assay [2] is described as follows: ATP-based viability of Huh7 replicon cells – cell-based, CellTiter-Glo luminescence, basal, 48 h, cytotoxicity control for HCV replication inhibitor project, primary screen (AID 1143).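 Further: Huh7 hepatoma cells carrying a hepatitis C replication reporter with no stimulus; test concentration not given here.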 Conditions: higher = more signal, called active from +8 up or from −8 down. On the technique in general: A replicon is a self-replicating genome or part of one, used to study replication in cells.

Assay [3] in a line: Pseudomonas biofilm growth suppression – PAO1 strain, BacTiter-Glo luminescence, LB-PBS, primary screen (AID 1144). Particulars: P. aeruginosa PAO1 biofilm, 12 h, higher = more signal.
Assay [4] can be described thus: basal CRE-LacZ reporter activity in PC12 – cell-based, unstimulated, primary screen (AID 1145). Particulars: no forskolin, luminescence, 4.5 h, higher = more signal, called active from +8 up or from −8 down.
Assay [5] is described as follows: forskolin-driven CRE-LacZ activity in PC12 – cell-based, CRE-LacZ reporter, forskolin-stimulated, primary screen (AID 1146).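 Further: PC12 cells with 6xCRE LacZ reporter stimulated by forskolin 10 µM; beta-galactosidase reporter signal reflecting CREB driven transcription.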 Particulars: luminescence, 4.5 h, higher = more signal, called active from +8 up or from −8 down.
The target in assay [6] is Streptavidin (Streptomyces avidinii) (UniProt P22629). Put plainly: compounds binding control protein streptavidin – biophysical, small-molecule microarray, 635/667 nm fluorescence, artefact control for SMM compound annotation, primary screen (AID 1147).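 Further: signal reflects streptavidin binding to arrayed compounds as a control protein.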 Conditions: higher = more signal.
Assay [7] can be described thus: probe aInhba binding on compound microarray – biochemical, small-molecule microarray, 635/667 nm fluorescence, primary screen (AID 1148).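 Further: score merges 667nm spot fluorescence with signal-to-noise for antibody binding to printed compounds.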 Conditions: higher = more signal.
In assay [8] the target is Torsin-1A (Homo sapiens) (UniProt O14656). Put plainly: TOR1A wild-type binding on microarray – cell lysate, small-molecule microarray, lysate, 635/667 nm, primary screen (AID 1149). Conditions: COS7 hTOR1A-WT lysate, 635 nm fluorescence, higher = more signal.
For assay [9] the target is unchanged. In words: torsin A mutant lysate binding on microarrays – cell lysate, small-molecule microarray, COS7 lysate, 635/667 nm fluorescence, primary screen (AID 1150).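 Further: score pools 667 nm emission and signal to noise measuring lysate protein binding.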 Particulars: COS7 hTOR1A mutant lysate, 635 nm fluorescence, higher = more signal.
For assay [10], the system named is Sonic hedgehog protein (Shh). Put plainly: Sonic hedgehog microarray binding compounds – biochemical, small-molecule microarray, 635/667 nm fluorescence, primary screen (AID 1151).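 Further: Shh protein binding to compounds spotted on small-molecule microarray slides; score combines spot fluorescence intensity with signal-to-noise across triplicate slides.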 Conditions: 635 nm fluorescence, higher = more signal.
A short description of assay [11]: optical density shifts of acrAB sulA E. coli – strain DRC41, OD650, 48 h, E. coli filamentation inducer project, primary screen (AID 1152).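 Further: E. coli MC1000 strain DRC41 lacking acrAB efflux pump and sulA.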 Particulars: higher = more signal, called active from +8 up or from −8 down.
Assay [12] is described as follows: probe aLefty1 binding on compound microarray – biochemical, small-molecule microarray, 635/667 nm fluorescence, primary screen (AID 1153).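 Further: score merges spot fluorescence with signal-to-noise ratio from the scanned slide images.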 Particulars: higher = more signal.
The nature of assay [13]: plasmodial surface anion channel blockers, osmotic lysis – cell-based, P. falciparum Indochina, OD700, 1 h, primary screen (AID 1154). Particulars: P. falciparum Indochina infected RBC osmotic lysis, higher = more signal, called active from +8 up or from −8 down.
Assay [14] is described as follows: plasmodial surface anion channel blockers, osmotic lysis – cell-based, P. falciparum Indochina, OD700, 2 h, primary screen (AID 1155).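 Further: lysis reports solute entry through the parasite surface anion channel PSAC.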 Conditions: P. falciparum Indochina infected erythrocytes, higher = more signal, called active from +8 up or from −8 down.
A short description of assay [15]: changes in parasitized red cell lysis, either direction – P. falciparum Indochina, OD700, 3 h, PSAC antagonist project, primary screen (AID 1156). Conditions: P. falciparum-infected erythrocytes, osmotic lysis, higher = more signal, called active from +8 up or from −8 down.
The nature of assay [16]: plasmodial surface anion channel blockers, osmotic lysis – cell-based, P. falciparum Indochina, OD700, 18 h, primary screen (AID 1157). Particulars: P. falciparum Indochina infected erythrocytes, osmotic lysis OD700, 18 h; higher = more signal, called active from +8 up or from −8 down.
Assay [17] can be described thus: S6 kinase pathway phospho-S6 level changes – cell-based, A549, cytoblot, luminescence, serum-stimulated, primary screen (AID 1158).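 Further: serum-stimulated A549 lung adenocarcinoma cells; signal is phosphorylated S6 detected by cytoblot immunostaining with HRP secondary.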 Conditions: 5 h, higher = more signal.
The target of assay [18] is NADPH oxidase 2 (Homo sapiens) (UniProt P04839). Put plainly: compounds shifting NOX2 Amplex Red fluorescence – cell-based, HEK293-NOX2, PMA-stimulated, NOX inhibitor project, primary screen (AID 1159). Further: test concentration not given here. Particulars: 45 min, higher = more signal, called active from +8 up or from −8 down.
Assay [19] concerns the target NADPH oxidase 4 (Homo sapiens) (UniProt Q9NPH5). Put plainly: compounds shifting NOX4 Amplex Red fluorescence – cell-based, HEK293-NOX4, tetracycline-induced, NOX inhibitor project, primary screen (AID 1160). Conditions: HEK293-NOX4, Amplex Red H2O2 fluorescence, 45 min; higher = more signal, called active from +8 up or from −8 down.
For assay [20], the target named is NADPH oxidase 5 (Homo sapiens) (UniProt Q96PH1). Put plainly: compounds shifting NOX5 Amplex Red fluorescence – cell-based, HEK293-NOX5, NOX inhibitor project, primary screen (AID 1161). Particulars: HEK293-NOX5, ionomycin, 45 min, higher = more signal.

Structures are written as SMILES. Calls of active or inactive are those of the source. Unless noted, how the calls were made is not given here.

Sequence of NADPH oxidase 4 (Homo sapiens) (Q9NPH5 whole entry, looked up): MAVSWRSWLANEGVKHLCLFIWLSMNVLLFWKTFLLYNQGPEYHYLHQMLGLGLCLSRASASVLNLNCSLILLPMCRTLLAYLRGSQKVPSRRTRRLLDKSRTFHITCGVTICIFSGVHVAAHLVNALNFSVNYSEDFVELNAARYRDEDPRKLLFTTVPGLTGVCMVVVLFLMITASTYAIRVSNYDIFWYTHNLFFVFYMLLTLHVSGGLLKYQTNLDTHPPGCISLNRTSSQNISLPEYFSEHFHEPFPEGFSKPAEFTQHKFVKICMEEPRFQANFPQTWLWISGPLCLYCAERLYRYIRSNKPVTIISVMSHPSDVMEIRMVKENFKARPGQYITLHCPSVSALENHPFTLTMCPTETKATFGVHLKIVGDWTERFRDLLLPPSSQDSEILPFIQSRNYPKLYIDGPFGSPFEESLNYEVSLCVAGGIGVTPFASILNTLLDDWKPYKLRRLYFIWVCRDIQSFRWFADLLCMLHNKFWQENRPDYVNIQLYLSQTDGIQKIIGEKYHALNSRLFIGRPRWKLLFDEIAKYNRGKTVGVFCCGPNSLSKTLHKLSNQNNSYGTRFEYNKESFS
Sequence of NADPH oxidase 5 (Homo sapiens) (Q96PH1 whole entry, looked up): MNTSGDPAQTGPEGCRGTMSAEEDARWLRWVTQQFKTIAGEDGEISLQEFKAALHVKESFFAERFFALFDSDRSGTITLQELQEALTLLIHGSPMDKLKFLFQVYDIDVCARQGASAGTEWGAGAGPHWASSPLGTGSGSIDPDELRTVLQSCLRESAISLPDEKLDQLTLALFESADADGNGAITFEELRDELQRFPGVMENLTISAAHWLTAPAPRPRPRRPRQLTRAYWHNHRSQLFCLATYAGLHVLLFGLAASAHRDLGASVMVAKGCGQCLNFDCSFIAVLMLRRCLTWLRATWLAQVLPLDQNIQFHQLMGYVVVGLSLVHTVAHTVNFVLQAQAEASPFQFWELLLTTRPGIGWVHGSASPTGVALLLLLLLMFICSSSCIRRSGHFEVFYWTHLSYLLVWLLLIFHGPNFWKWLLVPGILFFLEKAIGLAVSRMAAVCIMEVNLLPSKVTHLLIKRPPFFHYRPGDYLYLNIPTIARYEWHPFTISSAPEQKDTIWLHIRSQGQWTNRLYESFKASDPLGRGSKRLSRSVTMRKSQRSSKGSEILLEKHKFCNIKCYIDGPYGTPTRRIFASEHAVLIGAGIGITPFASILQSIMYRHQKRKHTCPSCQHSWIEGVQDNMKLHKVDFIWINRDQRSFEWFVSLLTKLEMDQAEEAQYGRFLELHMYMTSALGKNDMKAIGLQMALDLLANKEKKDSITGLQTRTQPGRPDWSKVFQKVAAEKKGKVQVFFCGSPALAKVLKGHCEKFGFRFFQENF
Sequence of NADPH oxidase 2 (Homo sapiens) (P04839 whole entry, looked up): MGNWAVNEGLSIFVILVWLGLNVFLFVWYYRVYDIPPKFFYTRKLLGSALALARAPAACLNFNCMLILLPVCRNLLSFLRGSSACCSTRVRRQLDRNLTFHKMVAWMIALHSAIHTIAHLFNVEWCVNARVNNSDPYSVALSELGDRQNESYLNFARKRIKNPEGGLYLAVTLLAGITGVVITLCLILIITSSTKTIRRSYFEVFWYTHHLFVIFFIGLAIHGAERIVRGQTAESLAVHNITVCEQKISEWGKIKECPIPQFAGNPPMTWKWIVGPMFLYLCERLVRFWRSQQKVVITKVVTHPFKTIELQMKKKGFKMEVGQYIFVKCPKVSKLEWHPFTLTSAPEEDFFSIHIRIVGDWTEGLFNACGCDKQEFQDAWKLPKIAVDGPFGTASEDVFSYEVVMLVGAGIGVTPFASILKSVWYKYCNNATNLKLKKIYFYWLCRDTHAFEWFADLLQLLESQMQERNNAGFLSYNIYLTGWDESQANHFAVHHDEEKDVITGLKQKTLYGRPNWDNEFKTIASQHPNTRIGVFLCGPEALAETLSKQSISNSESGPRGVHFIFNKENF
Sequence of Torsin-1A (Homo sapiens) (O14656 whole entry, looked up): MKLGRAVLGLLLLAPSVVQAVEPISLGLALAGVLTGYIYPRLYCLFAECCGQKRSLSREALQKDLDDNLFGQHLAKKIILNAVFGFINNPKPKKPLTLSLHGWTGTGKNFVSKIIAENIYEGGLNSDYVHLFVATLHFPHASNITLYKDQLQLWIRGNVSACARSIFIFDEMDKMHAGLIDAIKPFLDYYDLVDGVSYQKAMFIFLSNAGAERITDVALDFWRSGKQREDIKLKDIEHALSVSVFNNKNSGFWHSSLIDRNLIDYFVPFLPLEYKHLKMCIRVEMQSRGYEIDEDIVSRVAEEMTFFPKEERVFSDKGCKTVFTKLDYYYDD
Sequence of Streptavidin (Streptomyces avidinii) (P22629 whole entry, looked up): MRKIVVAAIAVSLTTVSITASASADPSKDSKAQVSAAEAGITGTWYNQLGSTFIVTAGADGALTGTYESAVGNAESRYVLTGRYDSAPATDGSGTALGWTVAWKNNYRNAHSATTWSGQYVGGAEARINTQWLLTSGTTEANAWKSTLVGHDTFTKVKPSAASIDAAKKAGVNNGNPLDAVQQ

Consider `C=C(C(=O)CC[C@@H](OC(=O)c1ccccc1-c1ccccc1C(=O)O)c1ccc(OCCO)cc1)C(C)C`, for which the composite z-score in assay [1] is 1.04; in [6], 0.0206; in assay [7] it was -0.0468; with Torsin-1A (Homo sapiens) [8], -0.13; with Torsin-1A (Homo sapiens) [9], 0.261; in assay [10], 2.1. Moreover, in assay [12], the composite z-score amounted to 0.312. Besides, the z-score in [2] is 0.0006 (inactive); in assay [3], -0.367 (inactive); in assay [4], 3.88 (inactive); in assay [5], 2.07 (inactive); in [11], -0.383 (inactive); in [13], 13.6 (active). The z-score was 1.37 (inactive) in assay [14]; 1.2 (inactive) in [15]; 0.405 (inactive) in assay [16]; -0.26 in [17]; 1.43 (inactive) in assay [18]; 0.123 (inactive) in assay [19]. Moreover, the z-score in [20] was -1.3.

In the case of `COC(=O)C[C@H]1O[C@]2(C(=O)N(C)c3ccccc32)[C@@H](C)[C@@H]1[Si](C)(C)c1ccccc1`, the composite z-score was 0.148 in assay [1]; 1.02 in assay [6]; -0.204 in assay [7]; 0.262 with Torsin-1A (Homo sapiens) [8]; 0.395 with Torsin-1A (Homo sapiens) [9]; 1.65 in assay [10]. In assay [12], this compound yielded a composite z-score of 0.151. The z-score in assay [2] was -4.59 (inactive); in [3] it was 0.115 (inactive); in [4], -0.141 (inactive); in [5] it was -0.477 (inactive); in assay [11] it was -0.297 (inactive); in [13] it was 1.48 (inactive). Moreover, the z-score in assay [14] was 0.405 (inactive); in assay [15], 1.1 (inactive); in assay [16] it was 0.0591 (inactive); in assay [17], 0.252; in assay [18], 0.767 (inactive); in [19], 0.176 (inactive). Further, in assay [20], the z-score is -1.11.

Turning to `[N-]=[N+]=NCc1ccccc1[C@H]1OC(c2ccc(OCCCO)cc2)=N[C@@]1(Cc1ccccc1N=[N+]=[N-])C(=O)O`, the composite z-score in [1] was 0.322; in assay [6], 1.55; in assay [7], 0.147; in the assay with Torsin-1A (Homo sapiens) [8], 0.136; in the assay with Torsin-1A (Homo sapiens) [9], 0.691; in assay [10], -0.141. The compound further displayed a composite z-score in assay [12] of 0.479. Besides, the z-score in assay [2] is -1.16 (inactive); in [3], 0.159 (inactive); in [4] it was -0.137 (inactive); in assay [5] it was -0.763 (inactive); in assay [11], -1.17 (inactive); in assay [13] it was 22.2 (active). Further, the z-score in assay [14] was 3.83 (inactive); in assay [15], 0.0591 (inactive); in assay [16], 0.395 (inactive); in [17], -0.314; in assay [18] it was 0.831 (inactive); in assay [19], 0.982 (inactive). Besides, the z-score in assay [20] was found to be 1.51.

`CCOC(=O)C1=C[C@@H](C(C)(C)C)N(S(=O)(=O)c2ccc(C)cc2)[C@H]1c1ccc(OC)cc1`: the composite z-score in assay [1] was 0.474; in assay [6], 1.36; in assay [7], 0.0541; with Torsin-1A (Homo sapiens) [8], 0.795; in the assay with Torsin-1A (Homo sapiens) [9] it was -0.198; in assay [10] it was 0.523. For the same compound, the composite z-score in assay [12] is 0.235. For the same compound, the z-score in assay [2] was -4.94 (inactive); in assay [3], -0.0448 (inactive); in assay [4], 0.238 (inactive); in [5], 0.334 (inactive); in [11], -0.0371 (inactive); in [13], 1.44 (inactive). Besides, the z-score is 1.11 (inactive) in assay [14]; 0.457 (inactive) in assay [15]; 0.71 (inactive) in [16]; -0.454 in [17]; -1.67 (inactive) in [18]; 0.244 (inactive) in assay [19]. Besides, the z-score in assay [20] was found to be 1.65.

The values are drawn from PubChem BioAssay.
